According to PubChem BioAssay AID1851 (National Center for Advancing Translational Sciences (NCATS), 2009):
“And” between values parts separate entries of the source, which are not always exact repeats. Equal entries are not always repeated. In all, about 16,000 compounds went through this assay and about 2,600 (16%) were called active. Not shown: some 20% with an inconclusive outcome. The sample holds actives, similar compounds and a random draw of the others, so the mix is not that of the screen. Calls come from the whole dose curve; as a rule, active = well fitted curve in the direction sought with a large enough effect; inconclusive = small, poorly fitted or top-dose-only effect, or effect the other way; inactive = no such curve, though single readings can be large or run the other way. A structure can be active in one record and inactive in another.

What follows are compounds tested against Cytochrome P450 2D6 (Homo sapiens) (UniProt P10635) (assay: Cytochrome panel assay with activity outcomes). Details: recombinant CYP, pro-luciferin dealkylation, luminescence, p450-cyp2d6; series mostly up to 57.1 µM.
Protocol: The P450 gene superfamily is involved in the metabolism and clearance of xenobiotics. This assay used various human CYP P450 isozymes to measure the dealkylation of various pro-luciferin substrates to luciferin. The luciferin is then measured by luminescence after the addition of a luciferase detection reagent. Pro-luciferin substrate concentration in the assay was equal to its KM for its CYP P450 isozyme. Inhibitors and some substrates limit the production of luciferin, and decrease measured luminescence.
NCGC Assay Protocol Summary:
1, Reagent, 2 uL, Isozyme and Pro-Luciferin
2, Library compounds, 23 nl, 40 uM to 0.24 nM dilution series
3, Controls, 23 nl, Isozyme specific inhibitor
4, Reagent, 2 uL, NADPH regeneration solution
5, Incubation time, 60 min, Isozyme specific temperature
6, Reagent, 4ul, Detection reagent
7, Incubation time, 20 min, Isozyme specific temperature
8, Detection, 1 sec, ViewLux luminescent read
The luciferase-based P450-GloTM Screening Systems were obtained from Promega (Madison, WI) for CYP 1A2 (V9770), CYP 2C9 (V9790), CYP2 C19 (V9880), CYP 2D6 (V9890), and CYP 3A4 Luciferin-PPXE (V9910) and were adapted for 1,536-well microplates and an automated protocol. The control compounds furafylline for 1A2 (F124), sulfaphenazole for CYP 2C9 (S0758), ketoconazole for CYP 2C19 (K1003), quinidine for 2D6 (Q3625), and ketoconazole for 3A4 (K1003) were purchased from Sigma Aldrich (St. Louis, MO). Recombinant P450 enzymes were obtained from baculovirus constructs expressed in insect cells (BD/Gentest).
Medium-binding white solid Kalypsys plates used. Mixtures kept on ice. 1A2: 10 nM 1A2, 100 uM Luc-ME, 100 mM KPO4; 2C9: 10 nM 2C9, 100 uM Luc-H, 25 mM KPO4; 2C19: 5 nM 2C19, 10 uM Luc-H EGE, 50 mM KPO4; 2D6: 5 nM 2D6, 30 uM Luc-ME EGE, 100 mM KPO4; 3A4: 10 nM, 25 uM Luc-PPXE. All amounts are reflected in their final concentration, working concentration is 2x.
NADPH regeneration solution: 1.3 mM NADP+, 3.3 mM glucose-6-phosphate, 3.3 mM MgCl2, 0.4 U/mL glucose-6-phosphate dehydrogenase for all isozymes, 200 mM KPO4 for 3A4. Mixture prepared at RT but kept on ice during automated run.
RT incubation in auxilliary plate hotel for 1A2, 2D6, and 3A4; 37C for 2C9 and 2C19.
Keywords: P450, CYP1A2, CYP2C19, CYP2C9, CYP2D6, CYP3A4, Luciferase, MLSMR, MLSCN, NIH Roadmap, qHTS, NCGC
% is set by controls: 0 for no effect and ±100 for the full control effect.

Sequence of Cytochrome P450 2D6 (Homo sapiens) (P10635 whole entry, looked up): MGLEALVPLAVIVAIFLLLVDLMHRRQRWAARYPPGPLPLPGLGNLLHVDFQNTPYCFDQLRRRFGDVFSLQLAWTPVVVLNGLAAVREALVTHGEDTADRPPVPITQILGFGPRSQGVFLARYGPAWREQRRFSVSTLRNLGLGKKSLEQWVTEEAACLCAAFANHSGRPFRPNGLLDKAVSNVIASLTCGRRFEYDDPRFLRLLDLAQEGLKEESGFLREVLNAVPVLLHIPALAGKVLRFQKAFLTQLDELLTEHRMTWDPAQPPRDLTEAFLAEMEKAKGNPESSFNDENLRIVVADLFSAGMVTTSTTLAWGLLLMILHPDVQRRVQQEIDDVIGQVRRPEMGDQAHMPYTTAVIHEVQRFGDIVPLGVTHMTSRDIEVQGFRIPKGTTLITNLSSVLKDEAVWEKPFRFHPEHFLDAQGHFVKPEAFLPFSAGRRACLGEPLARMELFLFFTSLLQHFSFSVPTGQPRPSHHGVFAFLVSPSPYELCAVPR

| Structure (SMILES) | AC50 | activity, negative = inhibition |
| --- | --- | --- |
| C[N+](C)(C)CCCCCCCCCC[N+](C)(C)C | inactive |  |
| COc1cc2c3cc1Oc1cc(ccc1O)C[C@@H]1c4c(cc(OC)c(O)c4Oc4cccc(c4)C[C@H]3N(C)CC2)CC[N+]1(C)C |  | 2.51% [at 25.6 µM] (inactive) |
| N#Cc1ccc(CN2CC[C@@]3(CCCNC3)C2)cc1 | inactive |  |
| CC(C)[C@@]1(NC(=O)[C@@H]2C[C@H]3c4cccc5[nH]cc(c45)C[C@@H]3N(C)C2)O[C@]2(O)[C@H]3CCCN3C(=O)[C@H](Cc3ccccc3)N2C1=O | inactive |  |
| Clc1ccc(C(c2ccc(Cl)cc2)n2cc[n+](C[C@@H](OCc3ccc(Cl)cc3Cl)c3ccc(Cl)cc3Cl)c2)cc1 | 39.8 nM (active) |  |
| O=[N+]([O-])c1ccc2nc(N3CCNCC3)ccc2c1 | inactive |  |
| c1ccc(N2CCCC3(CCNCC3)C2)nc1 | 10000 nM (active) |  |
| CC[C@@]1(O)C(=O)OCc2c1cc1n(c2=O)Cc2cc3ccccc3nc2-1 | inactive |  |
| CCN1C[C@@]2(COC)[C@H]3[C@@H](OC)[C@H]4C1[C@@]3([C@H](OC)C[C@@H]2O)[C@H]1C[C@@]2(O)[C@@H](OC(=O)c3ccccc3)[C@@H]1[C@@]4(OC(C)=O)[C@H](O)[C@@H]2OC | inactive |  |
| NCC1(CC(=O)O)CCCCC1 | inactive |  |
| CN1C(=O)C(=Cc2ccccc2Oc2ccc(Cl)c(F)c2)C(=O)N(C)C1=O | inactive |  |
| O=C(Nc1ccc(C(F)(F)F)cc1)c1cccn(Cc2ccc3c(c2)OC(F)(F)O3)c1=O | inactive |  |
| C[N+]1(C)CCO[C@](O)(c2ccc(-c3ccc([C@]4(O)C[N+](C)(C)CCO4)cc3)cc2)C1 |  | 6.78% [at 25.6 µM] (inactive) |
| c1ccc(N2CCC3(CCNCC3)CC2)nc1 | 1260 nM (active) |  |
| CCOC(C(=O)OCCCN(CC)CC)(c1ccccc1)c1ccccc1 | 2000 nM (active) |  |
| CC1(C)CCC2=C(O1)c1ccccc1C(=O)C2=O | 15800 nM (active) |  |
| CN1[C@@H]2CC[C@H]1CC(NC(=O)c1nn(C)c3ccccc13)C2 (stereo not given in full) | inactive |  |
| CN1[C@@H](C[C@@H](O)c2ccccc2)CCC[C@@H]1C[C@H](O)c1ccccc1 | 631 nM (active) |  |
| CCCCN(CCCC)CCC(O)c1cc2c(Cl)cc(Cl)cc2c2cc(C(F)(F)F)ccc12 (stereo not given) | 3980 nM (active) |  |
| Oc1cccc2cccnc12 |  | 8.63% [at 11.4 µM] (inactive) |
| Cc1ccc(C2CC(=O)C(C=NCCN3CCN(C(=O)Cc4ccccc4)CC3)=C(O)C2)cc1 (stereo not given) | inactive |  |
| CC(C)(C)NC[C@H](O)c1cc(Cl)c(N)c(Cl)c1 | inactive |  |
| C[C@@H]1O[C@H](O[C@@H]2CC[C@@]3(C=O)[C@H]4CC[C@@]5(C)[C@@H](C6=CC(=O)OC6)CC[C@@]5(O)[C@@H]4CC[C@]3(O)C2)C[C@H](O)[C@@H]1O | inactive |  |

| Structure (SMILES) | AC50 | activity, negative = inhibition |
| --- | --- | --- |
| CCN1CCN(Cc2cc(OC)c(OC)cc2[N+](=O)[O-])CC1 | 6310 nM (active) |  |
| O=S(=O)(O)/C(=C\c1ccccc1)c1ccccc1 (tested in a mixture with another compound) |  | -7.27% [at 11.4 µM] (inactive) |
| CCCCCCN=Cc1c(O)n(C)c(=O)n(C)c1=O | inactive |  |
| C[C@H]1CC[C@@]2(NC1)O[C@@H]1C[C@H]3[C@@H]4CC=C5C[C@@H](O)CC[C@]5(C)[C@@H]4CC[C@]3(C)[C@@H]1[C@@H]2C | inactive |  |
| NC(=O)CN1C[C@@H](O)CC1=O | inactive |  |
| CC(C)[C@@]1(NC(=O)[C@@H]2C[C@H]3c4cccc5[nH]cc(c45)C[C@@H]3N(C)C2)O[C@]2(O)[C@H]3CCCN3C(=O)CN2C1=O | inactive |  |
| C[C@@H]1O[C@H](O[C@@H]2C[C@@H](O)[C@]3(CO)[C@H]4[C@H](O)C[C@]5(C)[C@@H](C6=CC(=O)OC6)CC[C@@]5(O)[C@@H]4CC[C@]3(O)C2)[C@@H](O)[C@H](O)[C@H]1O | 50.1 nM (active) |  |
| Cc1o[nH]c(=O)c1C[C@H](N)C(=O)O | inactive and 15.8 µM (active) |  |
| Cc1nnc2ccc(-c3cccc(C(F)(F)F)c3)nn12 | inactive |  |
| CN(C)[C@@H]1C(=O)C(C(N)=O)=C(O)[C@]2(O)C(=O)C3=C(O)c4c(O)cccc4[C@](C)(O)[C@H]3C[C@@H]12 |  | -6.07% [at 11.4 µM] (inactive) |
| C[C@H](N)[C@H](O)c1ccc(O)c(O)c1 | inactive |  |
| CN1CCc2cc3c(cc2[C@@H]1O)OCO3 | 7940 nM (active) |  |
| CC(=NCc1ccco1)c1c(O)n(-c2ccccc2)c(=O)[nH]c1=O | inactive |  |
| CC1=C(C)[N+](=O)C2(O)CCCCC2(C)N1[O-] (stereo not given) | inactive |  |
| [N-]=[N+]=CC(=O)CC[C@H](N)C(=O)O |  | -11.2% [at 11.4 µM] (inactive) |
| COc1cc(OC)c(/C=C2/C(=O)Nc3ccccc32)c(OC)c1 | inactive |  |
| CN1CCN(c2ccc([N+](=O)[O-])c(N/N=C3\CN4CCC3CC4)c2)CC1 | inactive |  |
| COCCn1c(SCc2nc3sc(C(=O)OC)c(C)c3c(=O)[nH]2)nc2ccccc21 | 10000 nM (active) |  |
| [N-]=[N+]=NCC(=O)c1c[nH]c(=O)[nH]c1=O |  | 8.7% [at 11.4 µM] (inactive) |
| O[C@@H]1[C@H](O)[C@H]2[C@@H](O)CCN2C[C@@H]1O | inactive |  |
| CC1=CC(=O)C2=C(C)C[C@@H](O)[C@@H]3[C@@H](OC(=O)[C@H]3C)[C@H]12 | inactive |  |
| C=CCn1c(O)c(C(C)=NCCCN2CCOCC2)c(=O)[nH]c1=O | inactive |  |
